Results on 13 compounds are retold here after PubChem BioAssay (NCI).

Structures are written as SMILES. The panel holds about 83,000 compounds, 20% with a hit somewhere; the sample as a whole holds those more often.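 Each cell line was grown in a 96-well plate and treated with one concentration of compound for 48 hours. Values below 10 were considered active.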 Values without a mark were called inactive. Calls of active or inactive are those of the source.

Holding throughout (assay): NCI-60 one-dose screen, 48 h (100 = growth as untreated, 0 = no growth, -100 = all killed)
Common to all, as to settings: 10 µM unless noted

The subject of test [1] is SK-MEL-2 melanoma.
Test [2] has as its system EKVX NSCLC.
In test [3] the test system is SN12C renal.
In test [4] the test system is UO-31 renal.
Test [5] deals with TK-10 renal.
The subject of test [6] is ACHN renal.
The subject of test [7] is CAKI-1 renal.
For test [8], the system named is A498 renal.
Test [9] has as its system CCRF-CEM leukemia.
The subject of test [10] is MOLT-4 leukemia.

For the compound `O=c1oc2ccccc2cc1-c1csc(N2N=C(c3ccccc3)CC2c2ccc(N3CCOCC3)cc2)n1` (stereo not given), the growth in test [1] was 101%; in test [2] it was 96.1%; in test [3] it was 107%; in [4], 73.8%; in test [5] it was 159%; in test [6], 99.2%. Moreover, the growth in test [7] was 90.6%; in test [8] it was 153%; in [9], 96.6%; in test [10] it was 95.9%.
In the case of `COc1cc(CNC(=O)/C=C/c2ccc3c(c2)OCO3)ccc1OCc1cn(-c2cccc(C(F)(F)F)c2)nn1`, the growth in test [1] was 54%; in test [2], 6.68% (active); in test [3] it was 21.4%; in test [4] it was -4.4% (active); in [5], 19.9%; in test [6] it was 0.888% (active). In addition, the growth in [7] was 6.02% (active); in test [8], 57.7%; in [9], 52.2%; in test [10], 48.8%.
For `CC1=C(C(=O)OCc2ccccc2)C(c2c(O)cc(O)cc2O)n2c(nc3ccccc32)N1` (stereo not given), the growth in test [1] is 58%; in test [2] it was 54.4%; in test [3] it was 74.8%; in test [4], 46.4%; in test [5] it was 87.9%; in test [6], 46.6%. Besides, the growth in test [7] was 39.4%; in test [8], 102%; in test [9], 38.1%; in [10], 60.6%.
Regarding `CC12CC[C@@H]3[C@]4(C)COC(c5c(F)cccc5F)O[C@@H]4CC[C@@]3(C)[C@@H]1CC(C1=CCOC1=O)O2` (stereo not given in full), the growth was 81.2% in test [1]; 70.3% in [2]; 66.6% in test [3]; 76.4% in test [4]; 93.5% in test [5]; 35% in test [6]. Moreover, the growth in test [7] is 87.2%; in [8], 106%; in [9] it was 74.8%; in test [10] it was 52.6%.
With `O=C(c1ccccc1)c1ccc2nc(-c3cccc(Cl)c3)[nH]c2c1`, the growth in test [1] was 106%; in test [2], 105%; in [3] it was 99.5%; in test [4], 95.4%; in [5], 95.9%; in test [6] it was 100%. Further, the growth in test [7] was 106%; in [8], 114%; in test [9] it was 113%; in test [10] it was 103%.
For the compound `CCN(CC)c1ccc(/C=N/Nc2nc(-c3ccc(Br)cc3)cs2)c(O)c1`, the growth in test [1] is 94.6%; in [2], 90.9%; in [3] it was 23.1%; in [4] it was 65.4%; in test [5], 96.5%; in test [6] it was 76.1%. The growth in test [7] was 55.1%; in test [8], 102%; in test [9], 1.36% (active); in test [10], 12.3%.
On to `CCOC(=O)/C=C/c1cccc2c1C(=O)NC(C)(c1cc3cc(Cl)ccc3oc1=O)N2` (stereo not given), for which the growth in test [1] is 7.1% (active); in test [2], 31.8%; in [3] it was 31.5%; in test [4] it was 11.7%; in test [5], 46.2%; in [6] it was 10%. Moreover, the growth in test [7] is 10.5%; in [8], 30.3%; in [9], 37.4%; in [10], 4.75% (active).
For `COCOc1cc2c(=O)c(C)c(C(=O)N[C@@H](Cc3ccccc3)C(O)C(=O)NCc3ccccc3)oc2cc1OC` (stereo not given in full), the growth was -2.79% (active) in test [1]; 78.4% in test [2]; 42.7% in test [3]; 81.5% in [4]; 88.8% in test [5]; 83.7% in test [6]. For the same compound, the growth in [7] was 50.5%; in test [8], -6.29% (active); in test [9] it was 96.1%; in test [10], 87.8%.
`Cn1cc(NC(=O)c2cc(NC(=O)c3ccc(/C=C/c4ccccc4)cc3)cn2C)cc1C(=O)NCCCN1CCOCC1`: the growth in test [1] was 99.6%; in test [2], 89.6%; in [3] it was 43.4%; in test [4], 61.6%; in test [5], 87.9%; in test [6], 70.7%. The growth in test [7] was 55.6%; in test [8], 90.6%; in test [9], -8.72% (active); in [10], -23.6% (active).
On to `O=c1cc(-c2ccccc2)oc2cc(OCCCC[P+](c3ccccc3)(c3ccccc3)c3ccccc3)cc(O)c12`, for which the growth was -94.1% (active) in test [1]; -97.6% (active) in test [2]; -49.5% (active) in [3]; -97.1% (active) in [4]; -81.8% (active) in [5]; -100% (active) in test [6]. Further, the growth was -97.1% (active) in test [7], -83.3% (active) in [8], -75.9% (active) in test [9] and -41.7% (active) in [10].
In the case of `CC(C)CCNC(=O)N/C(N)=N/c1nc2ccccc2s1`, the growth in [1] is 86.4%; in test [2] it was 28.3%; in test [3] it was 73.6%; in [4], 73.7%; in test [5] it was 88.3%; in [6], 58.4%. The growth in [7] is 52.1%; in [8], 116%; in test [9], 59.1%; in test [10] it was 29.6%.
With `COc1cc2c(c(OC)c1OC)C(=O)CC(c1cccc(NC(=O)c3cc(NC(=O)[C@H](CO)NC(=O)OC(C)(C)C)ccc3Cl)c1)O2` (stereo not given in full), the growth was 11.7% in test [1]; 62.2% in test [2]; 27.1% in test [3]; 48.8% in test [4]; 78.9% in test [5]; 46.1% in test [6]. Further, the growth was 31.2% in test [7], 91.5% in [8], 21.8% in [9] and 12.5% in [10].
For the compound `O=C(N/N=C/c1ccc(-c2ccc(O)cc2)o1)c1[nH]c2ccc(Br)cc2c1-c1ccccc1`, the growth in test [1] is 1.84% (active); in test [2], 8.78% (active); in [3] it was -57.9% (active); in test [4] it was 1.62% (active); in test [5] it was 1.67% (active); in test [6], -21.7% (active). Moreover, the growth is 5.94% (active) in [7], 38.2% in [8], 4.83% (active) in test [9] and 0.944% (active) in [10].
